# Source: PubChem BioAssay (The Scripps Research Institute Molecular Screening Center)
# Compounds with a hit are over-represented: about 5.7% of the library has one in this group of screens.
# ssDAF12 agonist – activators of S. stercoralis DAF-12 nuclear receptor. activation, % at 6.8 µM. actives 1% (n = 370,000). AID 652126. HEK293 ssDAF-12/GRIP1 lit1-tk-luc reporter, luminescence; % of 3 µM dafachronic acid response;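 active = activation above the mean over all tested compounds plus 3 SD, cut at about 0.9% in these data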;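 note: 0% = DMSO-only wells and 100% = 3 µM delta7-dafachronic acid wells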
# AHR activator – human AHR activation | P35869 | AHR-responsive luciferase reporter cells, luminescence | activation, % at 5 µM | actives 2.5% (n = 320,000) | AID 2796; in the data active = activation above about 47%;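 note: 0% = vehicle wells and 100% = reference agonist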
# hcDAF-12 act – activates DAF-12 receptor from parasite H. contortus. AID 652067. HEK293 hcDAF-12 lit1-tk-luc reporter, luminescence; 0% DMSO, 100% Δ7-dafachronic acid. actives 1.4% (n = 370,000). activation, % at 6.8 µM;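 active = activation above the mean of all tested compounds plus 3 SD, cut at about 5.5% in these data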;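 note: 100% = response to 3 µM Δ7-dafachronic acid high control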
# hgDAF-12 ag – activates the H. glycines DAF-12 receptor ligand-binding domain | HEK293 GAL4-hgDAF12 UAS-luciferase reporter, agonist luminescence; normalized to butyrate control | activation, % at 6.8 µM | actives 1.8% (n = 370,000);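 active = activation above a cutoff set at the mean of all screened compounds plus 3 SD, cut at about 10% in these data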;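 note: 0% = DMSO wells and 100% = sodium butyrate wells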
# DAX1 inh-1 – NR0B1 (DAX1) inhibition. inhibition, % at 6.75 µM. P51843. actives 0.99% (n = 340,000). HEK293 Gal4-DAX1 luciferase reporter, luminescence;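 active = inhibition above the mean over all tested compounds plus 3 SD, cut at about 4.2% in these data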;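 note: 0% = DAX1-transfected cells with DMSO and 100% = empty-vector control cells with DMSO; inhibition shows as a rise in luminescence from relieved DAX1 repression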
# Target sequence (P51843 207-470 limits assumed): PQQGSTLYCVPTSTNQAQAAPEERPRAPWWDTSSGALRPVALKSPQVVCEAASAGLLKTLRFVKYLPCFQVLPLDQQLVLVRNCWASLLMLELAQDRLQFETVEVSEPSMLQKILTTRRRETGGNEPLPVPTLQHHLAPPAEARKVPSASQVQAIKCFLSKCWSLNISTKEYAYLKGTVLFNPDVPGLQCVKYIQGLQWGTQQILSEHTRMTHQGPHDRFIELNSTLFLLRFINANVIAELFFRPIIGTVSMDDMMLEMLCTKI
# DAX1 inh-2 – DAX1 (NR0B1) inhibition, primary screen. HEK293T StAR-luciferase reporter, SF-1/DAX-1 repression relief. actives 1.1% (n = 370,000). inhibition, % at 6.8 µM;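 active = inhibition above the mean over all tested compounds plus 3 SD, cut at about 3.6% in these data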;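 note: 0% = DAX-1 cells with DMSO and 100% = cells lacking DAX-1 with DMSO; higher inhibition means more luminescence from relief of DAX-1 repression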
# LXR ag – LXR-beta agonism as hcDAF-12 counter-screen; shares compounds with hcDAF-12 act; HEK293 Gal4-LXR tk-luc reporter, luminescence, 24 h; normalized: DMSO 0%, positive control 100%; activation, % at 6.8 µM; 3,400 tested, under 10 active; AID 743027;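 active = mean percent activation of the reporter above a cutoff set as the average over tested compounds plus their standard deviation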
# hcDAF12 ag – hcDAF-12 agonism, confirmation assay; AID 743032; activation, % at 6.8 µM; actives 61% (n = 3,400); HEK293 hcDAF-12 lit1-tk-luc reporter, luminescence; % of Δ7-dafachronic acid response; shares compounds with hcDAF-12 act;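 active = mean activation across triplicate tests above the threshold derived from the earlier primary screen, cut at about 5.5% in these data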;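 note: 0% = DMSO only wells and 100% = 3 µM Δ7-dafachronic acid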
# Active calls of the source: *; nt = no result given.
SMILES,ssDAF12 agonist,AHR activator,hcDAF-12 act,hgDAF-12 ag,DAX1 inh-1,DAX1 inh-2,LXR ag,hcDAF12 ag
Cn1c(/C(C#N)=C(\O)c2ccc(Cl)s2)nc2ccccc21,0.1,64.9*,8.0*,2.9,0.7,1.1,0.5,8.3*
CCC(C)c1ccc(Nc2ncccc2C#N)cc1 (stereo not given),-0.1,61.4*,7.7*,7.2,0.8,0.1,0.6,8.6*
CCOC(=O)C1CCN(C(=O)CCNS(=O)(=O)c2ccc3c(c2)CCN3C(=O)CC)CC1,-0.5,1.0,-1.4,0.7,1.5,-0.3,nt,nt
COC(=O)[C@]12C[C@H](CC(=O)N3CCCC3)C(=O)N(Cc3ccco3)C1=C[C@H](C1CCCC1)O[C@@H]2C,-1.1,nt,-2.1,-1.1,nt,-0.8,nt,nt
Cc1sc2ncnc(N[C@@H](Cc3c[nH]c4ccccc34)C(=O)O)c2c1C,0.7,48.0*,7.0*,5.5,-0.3,0.5,0.0,5.7*
O=C1C(Cl)=C(Nc2ccccc2)C(=O)c2ccccc21,0.1,9.0,7.9*,3.3,1.6,1.0,-0.4,0.6
Cc1cccc(C(=O)O/N=C(\N)c2ccccn2)c1,-1.1,10.2,-0.8,-4.2,-3.0,-0.3,nt,nt
O=C(Nc1ccc(Cl)cc1)Nc1ccccc1Sc1ncc([N+](=O)[O-])s1,1.1*,66.2*,7.6*,3.8,-0.7,0.3,-0.1,1.3
O=C(CNC(=O)c1ccc2c(c1)OCO2)NCCOc1ccc(Cl)cc1,-1.2,1.3,-0.6,5.7,-0.3,-1.7,nt,nt
COc1ccccc1CN(C)C(=O)COC(=O)c1cc(C)oc1C,-1.3,nt,-0.6,1.0,-1.9,-1.3,nt,nt
COc1ccc(Cl)cc1NC(=O)COC(=O)c1ccc(Cl)nc1,0.6,34.9,6.7*,5.4,-0.3,-0.4,-0.2,2.0
COc1n[nH]c(C(=O)Nc2nc3ccccc3s2)c1[N+](=O)[O-],0.2,30.5,8.0*,10.0,3.0,1.5,0.4,6.1*
O=C(NC1CC1)C1=C[C@H](c2ccc(C(F)(F)F)cc2)C[C@H](OCc2ccc(CO)cc2)O1,-1.1,1.5,-1.5,2.0,-0.9,-0.5,nt,nt
N#CC1(NC(=O)CN2C(=O)NC3(CCCCCC3)C2=O)CCCCC1,-1.0,-0.2,0.5,-0.8,0.0,0.6,nt,nt
CCN(CC)c1nc(-c2cccc(OC)c2O)nc2ccccc12,0.3,25.1,3.8,1.9,0.3,0.6,nt,nt
O=C(Nc1ccccc1)Nc1nnc(-c2cccs2)s1,-0.2,114.9*,6.6*,4.3,0.5,1.0,0.4,0.3
CCCCC12CN3CCN(CC(C3)/C1=N\NC(=O)c1ccccc1N)C2,0.0,37.8,9.4*,10.7*,2.2,2.6,-0.1,-0.8
Cc1noc(C(=O)Nc2cc(Cl)ccc2O)c1Cl,0.5,55.7*,7.4*,0.4,-0.2,-0.5,-0.2,4.7
Cc1cccnc1Nc1nc(-c2ccccc2)cs1,1.7*,55.3*,13.7*,12.6*,4.1,3.7*,2.1,13.5*
O=C(Nc1nc2ccccc2s1)C1CCCO1 (stereo not given),0.5,37.4,7.5*,9.5,0.2,2.1,1.1,6.7*
COc1ccccc1S(=O)(=O)Nc1cc(C)nn1-c1ccc(C)cc1,0.8,11.0,2.5,0.5,-0.6,0.6,nt,nt
O=c1c(-c2ccccc2)nc2ccccc2n1C(c1ccccn1)c1nc2ccccc2[nH]1 (stereo not given),-0.9,nt,-0.6,0.3,nt,1.9,nt,nt
O=C(Nc1ccccc1)c1cn(CCBr)cn1,1.3*,-0.3,6.8*,8.9,3.1,1.8,1.2,5.4
CC(C)(C)c1ccc(C(=O)NCCc2ccccc2)cc1,0.7,-1.7,6.6*,11.4*,-1.0,2.6,2.1,11.7*
Cc1ccc(NC(=O)c2ccc3nc[nH]c3c2)nc1,0.1,38.8,8.9*,7.3,1.2,9.6*,1.1,5.1
SMILES,ssDAF12 agonist,AHR activator,hcDAF-12 act,hgDAF-12 ag,DAX1 inh-1,DAX1 inh-2,LXR ag,hcDAF12 ag
OCCCNc1c2ccccc2nc2ccccc12,2.3*,11.3,19.9*,7.0,0.2,-0.3,1.9,28.5*
CCc1cc2c(N[C@@H](Cc3c[nH]c4ccccc34)C(=O)O)ncnc2s1,-0.1,27.3,8.0*,2.2,-1.2,0.7,-0.2,3.9
N/C(=N\OC(=O)c1cccc2ccccc12)c1cccc([N+](=O)[O-])c1,-1.5,14.9,0.4,-0.9,0.7,0.7,nt,nt
Cc1cccc(/C(N)=N/OC(=O)c2cccc3ccccc23)c1,0.9*,73.2*,7.0*,4.8,2.1,2.5,0.3,6.3*
O=C(O)c1[nH]c2ccccc2c1C(c1cc(Br)ccc1O)c1c(C(=O)O)[nH]c2ccccc12,0.6,20.4,7.1*,0.5,0.6,-0.2,-0.4,3.0
Cc1ccc2cn[nH]c2c1N,0.7,43.2,6.9*,3.2,-0.3,-0.6,-0.2,4.1
COc1ccc(/C(N)=N/OC(=O)Cc2cccs2)cc1OC,0.8,14.4,14.2*,8.8,-1.2,0.6,0.1,3.0
CCC(C)[C@H](NC(=O)N1CC(=O)Nc2ccccc21)C(=O)N[C@H](Cc1c[nH]c2ccccc12)C(=O)O (stereo not given in full),0.2,13.5,8.0*,-0.3,0.6,-0.5,-0.3,3.1
O=C(Nc1ccc(F)cc1)OCc1cn(Cc2ccc(Cl)cc2)nn1,-0.9,nt,-1.4,-2.6,nt,0.2,nt,nt
O=C(O)C(=O)Nc1nc(-c2ccc3c(c2)OCCO3)cs1,-1.0,1.3,2.1,1.7,0.3,2.1,nt,nt
c1ccc(N2CCN(c3nc4cc5c(cc4s3)OCO5)CC2)cc1,-0.5,0.7,0.3,6.3,0.2,0.4,nt,nt
Clc1ccc(OCc2cn3cccnc3n2)c2ncccc12,-0.3,nt,1.1,1.9,0.2,1.0,nt,nt
COc1ccc(NCc2nc3ccccc3n2CCOc2ccccc2)cc1,-1.6,2.3,0.2,4.7,1.0,2.3,nt,nt
Cc1cc(NCCCN(C)C)n2c(nc3ccccc32)c1C#N,-0.4,11.1,1.8,4.8,2.2,0.7,nt,nt
CC(=O)c1sc(-c2ccccc2)nc1C,-1.3,-3.8,-0.6,1.6,1.4,2.1,nt,nt
N#C/C(=N\Nc1ccc(S(=O)(=O)N2CCOCC2)cc1)C(N)=S,-1.3,0.5,-2.0,2.7,1.5,-0.1,nt,nt
COc1ccccc1N(Cc1ccccc1)S(=O)(=O)c1cccc(C(=O)Nc2ccc(C(C)=O)cc2)c1,0.0,12.7,11.5*,8.0,1.2,0.6,-0.2,2.6
